Most compounds without a hit are left out; they make up all but 3.4% or so of the library.
TEAD-YAP inh: TEAD-YAP interaction inhibition; HEK-TIYL cells, TEAD-Gal4/YAP UAS-luciferase luminescence; inhibition, % at 9.12 µM; 640,000 compounds, 1.4% hits; in the data active means inhibition above about 32%
MITF primary: inhibitors of human MITF; O75030; AlphaScreen MITF homodimerization, bead proximity signal; inhibition, % at 2.6 µM; 650,000 compounds, 0.91% hits; AID 1259374; in the data active means inhibition above about 50%
Target sequence (O75030 whole entry, looked up): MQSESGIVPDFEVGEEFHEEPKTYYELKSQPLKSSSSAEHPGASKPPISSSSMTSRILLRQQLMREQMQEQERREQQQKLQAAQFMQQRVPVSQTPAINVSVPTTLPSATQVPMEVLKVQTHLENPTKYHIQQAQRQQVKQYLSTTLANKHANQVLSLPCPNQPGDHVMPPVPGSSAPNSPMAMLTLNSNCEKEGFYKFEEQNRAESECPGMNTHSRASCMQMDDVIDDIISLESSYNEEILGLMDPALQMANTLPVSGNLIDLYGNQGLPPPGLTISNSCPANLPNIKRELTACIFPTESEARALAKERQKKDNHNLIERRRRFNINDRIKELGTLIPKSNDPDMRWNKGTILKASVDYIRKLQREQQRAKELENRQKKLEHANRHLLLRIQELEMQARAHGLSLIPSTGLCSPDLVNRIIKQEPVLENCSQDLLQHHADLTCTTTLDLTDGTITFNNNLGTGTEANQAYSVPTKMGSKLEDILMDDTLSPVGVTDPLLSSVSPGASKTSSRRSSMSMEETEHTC
GPR151 activ: activators of human GPR151; activation, % at 11.2 µM; 650,000 compounds, 1% hits; PathHunter beta-arrestin GPR151 cells, luminescence; Q8TDV0; in the data active means activation above about 4.9%
FBW7 activator: activators of human E3 ligase FBW7; Q969H0; normalized activity (activation), % at 26.1 µM; AlphaScreen FBW7–phospho-cyclin E peptide binding, activator screen; 650,000 compounds, 0.13% hits; in the data active means normalized activity above about 1.9%;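 further: purified mutant Fbw7 with reduced substrate affinity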
Large screens that a line does not name were inactive.

COc1ccc(CCNc2nc(-c3ccc(OC)nc3)nc3c2ncn3-c2ccsc2)cc1	TEAD-YAP inh 46
COc1ccccc1C(=O)NCc1nnc2n1CCN(Cc1cc(C)cc(C)c1)CC2	none
O=C(CSc1nc2[nH]ncc2c(=O)n1-c1ccc(Br)cc1)Nc1ccc2c(c1)OCCO2	TEAD-YAP inh 42
Cc1cnc(Nc2ccc(N3CCNCC3)cc2)cc1Nc1ccccc1C(N)=O	TEAD-YAP inh 33
CCOc1ccc2nc(NN)sc2c1	none
NC(=S)N1N=CCC1(O)C(F)(F)F (configuration not stated)	TEAD-YAP inh 53.1
NS(=O)(=O)c1ccc(CNc2ccc3ncc(-c4ccccc4F)n3n2)cc1	TEAD-YAP inh 34
CCNc1cc(N2CCCC2)c2noc3c2c1C(=O)c1ccccc1-3	none
CC1CCC(CC(=O)O)(CC(=O)O)CC1	none
Cc1cc(Br)ccc1NC(=O)COc1ccc(Cl)cc1C1CCCCC1	none
O=C1C(c2ccnc3ccccc23)=C(O)c2ccccc21	TEAD-YAP inh 53
CC(Nc1ncnc2sccc12)c1ccccc1 (configuration not stated)	TEAD-YAP inh 53
Cc1ccc(CN2C(=O)C(=O)c3cc([N+](=O)[O-])ccc32)cc1	TEAD-YAP inh 66.2
Cc1ccc2nc(SCC(=O)N3CC(=O)Nc4ccccc43)c(C#N)cc2c1	TEAD-YAP inh 49
CCOc1ccc(Nc2nc(N(C)C)nc(C)c2[N+](=O)[O-])cc1	none
Nc1nnc(SCC(=O)Nc2nnc(SCC(=O)Nc3ccc(Cl)c(Cl)c3)s2)s1	none
c1ccc2c(-c3csc(NC4CCCC4)n3)c[nH]c2c1	FBW7 activator 5.4
CCN(CC)S(=O)(=O)c1cccc(C(=O)Oc2cccc(-c3cnc4ccccc4n3)c2)c1	none
Cc1ccc2nc(C)c(C(=O)N3CC(C)CC(C)C3)n2c1 (configuration not stated)	FBW7 activator 2.1
Cc1ccc(/C=c2\sc3nnc(-c4ccccc4C)n3c2=O)o1	none
N/C(Cc1ccc(Cl)cc1Cl)=N\OC(=O)c1ccc([N+](=O)[O-])cc1	none
Cc1cc(=O)oc2c1ccc1oc(C(=O)c3ccccc3)c(C)c12	TEAD-YAP inh 49
Oc1ccc(/C=N/Nc2ccc(Cl)nn2)c(O)c1	MITF primary 55
COc1ccc(-c2c(C)oc3cc(OS(C)(=O)=O)ccc3c2=O)cc1	TEAD-YAP inh 37
CCOC(=O)c1c(NC(=O)CN2CCCCCC2)sc2c1CCCCC2	none
COc1ccc(CCNC(=O)c2nnn(-c3ccc4c(c3)OCCO4)c2N)cc1OC	TEAD-YAP inh 65
C=CCn1c(C)cc(C(=O)COc2ccc(C)nc2[N+](=O)[O-])c1C	none
COc1ccc2c(c1)CC(c1nc3ccc(-c4ccnc(N)c4)cc3[nH]1)CO2 (configuration not stated)	none
COC(=O)c1ccc(NC(=O)c2ccc(OC)c([N+](=O)[O-])c2)cc1	FBW7 activator 3.7
COc1cc(-c2nc(Nc3ccccc3Cl)c3ccccc3n2)cc(OC)c1OC	none
COc1ccc(-c2ccc(S(=O)(=O)N3CCOCC3)cc2)cc1	none
COC(=O)CSC1=C(C#N)C(c2cccc(Cl)c2)CC(=O)N1 (configuration not stated)	TEAD-YAP inh 57
CCC(C)NC(=O)c1sc2ncnc(N3CCN(c4ccccc4)CC3)c2c1C (configuration not stated)	none
Cc1ccsc1-c1nc(CSCC(=O)N2CCCC2)c(C)o1	TEAD-YAP inh 46
COCCNC(=O)CNC(=O)c1nn(-c2ccc(OC)c(Cl)c2)c(=O)c2ccccc12	none
CCc1ncn(-c2ccc(Nc3nccc(-c4cccc(N5CCOCC5)c4)n3)cc2)n1	TEAD-YAP inh 45.7
CC(C)(C)c1ccc(OCC(=O)Nc2nccs2)c(Br)c1	TEAD-YAP inh 91
Fc1cc(-c2nc(Nc3ccc(Cn4ccnc4)cc3)ncc2F)cc(N2CCOCC2)c1	TEAD-YAP inh 89
O=C(Cc1c(F)cccc1Cl)Nc1ccc2c(c1)OCCO2	none
CN(Cc1ccccc1)c1ccnc2c(-c3cccc(CO)c3)cnn12	TEAD-YAP inh 76
COc1cc(-c2nc3sc(C)c(C)c3c(=O)o2)cc(OC)c1OC	FBW7 activator 2.3
Cn1cnnc1SCc1cccc([N+](=O)[O-])c1	none
CCC(Nc1ccc(Br)cc1)C(=O)N/N=C/c1ccc(O)cc1O (configuration not stated)	TEAD-YAP inh 76.2
C=CCSc1nnc2c(n1)OC(c1cccc(C)c1OC(C)=O)N(C(C)=O)c1ccccc1-2 (configuration not stated)	none
CC(=O)Nn1c(C)nc2ccccc2c1=O	none
COc1ccc2[nH]c(CN3CCC4(CC3)NC(=O)c3ccccc3O4)c(C)c2c1	TEAD-YAP inh 68
CCOc1cccc(/C=C2\NC(=S)N(C)C2=O)c1O	FBW7 activator 2.4
COC(=O)N/N=C/c1ccc(Br)s1	none
CC(=O)Oc1ccc2c(=O)c(-c3ccc4c(c3)OCCCO4)coc2c1	TEAD-YAP inh 66.9
CCOc1ccc(CN2CCN(Cc3ccc(SC)cc3)CC2)cc1	none
O=C(N/N=C/c1cc(Br)cc(I)c1O)c1cccnc1	TEAD-YAP inh 68
CCOC(=O)N1CCN(C(=O)c2cc(-c3ccncc3)nc3ccccc23)CC1	TEAD-YAP inh 52
CCn1c(/C=C2/C(=O)Nc3ccccc32)nc2ccccc2c1=O	none
Cc1cc(NC(=O)Cn2ncn3cccc3c2=O)ccc1Br	none
COc1ccc2c(c1)O/C(=C\c1ccc(OC(C)=O)c(OC)c1)C2=O	TEAD-YAP inh 43
O=C(C1CC1)N1CCc2cc(Br)cc(S(=O)(=O)Nc3cccc(F)c3)c21	TEAD-YAP inh 42
COc1cc(C)c(/C=C2/C(=O)NC(=O)N(Cc3ccco3)C2=O)cc1C(C)C	MITF primary 69
COc1ccc(-c2nc(N3CCC(C)CC3)c3ccccc3n2)cc1OC	none
CN1CCN(c2c(F)cc3c(=O)c(C(=O)O)cn4c3c2OCN4C)CC1	none
Cc1ccc2nc(Nc3nc(C)cc(C)n3)nc(C)c2c1	none
CCOC(=O)CSc1nc2sc3c(c2c(=O)n1C1CCCCC1)CCN(C)C3	FBW7 activator 2.3
COc1cc(Cc2nc3cc(C)c(C)cc3[nH]c2=O)cc(OC)c1OC	TEAD-YAP inh 55
Nc1ccc2oc(-c3ccccc3)nc2c1	none
COc1ccc(-c2cn3cc(C)ccc3n2)cc1F	TEAD-YAP inh 68
CC(=O)c1ccccc1OCCSc1nnc(NC2CCCCC2)s1	none
O=C(CN1C(=O)C2C3C=CC(C4CC34)C2C1=O)N1CCC(c2ccncc2)CC1 (configuration not stated)	TEAD-YAP inh 50
CCCCOc1ccc(N2C(N)=NC(N)=NC2(C)C)cc1	TEAD-YAP inh 37
NC(=O)c1cccc(-c2cnc3c(NCc4cccs4)nccn23)c1	none
O=C1CCCN1CCCNc1nc(-c2csc3ccccc23)nc2c1ncn2Cc1ccc(C(F)(F)F)cc1	none
CCCOC(=O)CSC1=C(C#N)C(c2ccc(O)cc2)CC(=O)N1 (configuration not stated)	none
COc1ccc(N2C(=O)CC(Sc3nc(C)c4ccccc4n3)C2=O)cc1 (configuration not stated)	TEAD-YAP inh 53
COc1ccc(/C=C2\SC(=S)N(CCC(=O)OCCN3CCOCC3)C2=O)cc1	TEAD-YAP inh 53.5
COc1ccc(-n2c(-c3ccccc3)cn3c4c(=O)[nH]c(=O)n(C)c4nc23)cc1Cl	none
